# Data as given in PubChem BioAssay AID504834 (National Center for Advancing Translational Sciences (NCATS), 2011).
# Hit rate of the full screen: of about 320,000 compounds, about 22,000 (6.9%) were called active. Not shown: some 27% with an inconclusive outcome. Calls follow the shape of the dose curve; as a rule, active = well fitted inhibition curve with a large enough effect; inconclusive = small, poorly fitted or top-dose-only effect, or another doubt; inactive = no such curve, though single readings can be large or run the other way. Shown is part of a subset that was picked to be rich in actives. Entries that show only a call come without a potency.
# Experiment: Primary qHTS for delayed death inhibitors of the malarial parasite plastid, 96 hour incubation
# Details: P. falciparum luciferase reporter growth; series mostly up to 28.7 µM
# Method in brief: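 Two parasite generations (96 h, 37 C, 5% CO2) of compound exposure in infected erythrocytes (0.05% parasitemia, 2% hematocrit). Luciferase-reporter P. falciparum; decreased luminescence indicates inhibited growth, aimed at apicoplast-acting delayed death.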
# Potency is read from the fitted curve at half-maximal effect.
row,SMILES,Potency
1,COc1ccc(C(=O)NC(=S)N2CCNC(=O)C2CC(=O)OC(C)C)cc1 (configuration not stated),inactive
2,CCc1cc(-c2nnc(SCC(=O)NC3CC3)n2C)cs1,inactive
3,O=C(c1ccc(S(=O)(=O)N2CCCC2)cc1)N1CCN(c2ccccc2F)CC1,4.65 µM (active)
4,O=C(CSc1ccc(-c2ccc(-n3cccn3)cc2)nn1)Nc1ccc([N+](=O)[O-])cc1,inactive
5,CN(C(=O)COC(=O)c1cc(-c2ccco2)nc2ccccc12)C1CCS(=O)(=O)C1 (configuration not stated),inactive
6,Cc1occc(=O)c1OCc1ccc(F)cc1,inactive
7,CCOc1ccccc1NC(=S)N1CCN(c2cccc(C)c2C)CC1,1.65 µM (active)
8,O=C(O)C1CCCN1C1=NS(=O)(=O)c2ccccc21 (configuration not stated),inactive
9,COC(=O)c1cc(NC(=O)c2cccnc2)ccc1N1CCOCC1,inactive
10,CN(C(=O)C1CCN(c2ncnc3c2nc2n3CCCCC2)CC1)C1CCCCC1,inactive
11,CC1CCCCC1NC(=O)COC(=O)Cc1ccc(Cl)cc1 (configuration not stated),inactive
12,CC(C)(C)c1ccc(Cn2nnc3c(=O)[nH]c(C4CCCN(C(=O)c5ccco5)C4)nc32)cc1 (configuration not stated),inactive
13,CN(CC(=O)O)S(=O)(=O)c1ccc2oc3ccccc3c2c1,inactive
14,O=C(Nc1cccnc1Cl)c1cc(-c2ccccc2O)on1,inactive
15,Cn1c(N)c(C(=O)COC(=O)C23CC4CC(CC(C4)C2)C3)c(=O)n(C)c1=O,14.7 µM (active)
16,Cc1ccc(NNC(=O)c2c(F)cccc2Cl)cc1Cl,inactive
17,CCN1CCN(Cc2c(O)ccc3c(=O)c(-c4ccc(OC)c(OC)c4)c(C(F)(F)F)oc23)CC1,inactive
18,Cc1cc(NS(=O)(=O)c2ccc(NC(=O)c3cccnc3)cc2)nc(C)n1,inactive
19,Cc1ccc(C23CC4CC(CC(C(=O)NCC(=O)O)(C4)C2)C3)cc1,inactive
20,O=C(Nc1cc(C(F)(F)F)ccc1Cl)C(=O)N1CCCCC1,inactive
21,Cc1cccc(NC(=O)C2CCCN(C(=O)Nc3ccc(F)cc3)C2)c1C (configuration not stated),inactive
22,Cc1ccc2[nH]c(=O)c(CN(C)S(=O)(=O)c3cccc4nonc34)cc2c1,inactive
23,CC(C)c1ccc(Cc2nnc(NCCCO)[nH]c2=O)cc1,inactive

row,SMILES,Potency
1,O=C(Nc1ccc(C(=O)N2CCCCC2)cc1)c1cccc([N+](=O)[O-])c1,inactive
2,O=C(CSc1nc(-c2ccccc2)cs1)Nc1cccc([N+](=O)[O-])c1,10.4 µM (active)
3,O=C(CSc1ccc(-c2ccccc2)nn1)NCC1CCCO1 (configuration not stated),inactive
4,COc1ccc(C)cc1NC(=O)C(OC(=O)c1cccc(S(=O)(=O)N(C)c2ccccc2)c1)c1ccccc1 (configuration not stated),inactive
5,O=C(C1CCN(Cc2ccc(Cl)cc2)CC1)N1CCN(Cc2ccc3c(c2)OCO3)CC1,inactive
6,CC(C)(c1ccccc1)c1ccc(OCCN2CCCC2)cc1,inactive
7,O=C(NNS(=O)(=O)Cc1ccccc1)c1ccc([N+](=O)[O-])cc1,inactive
8,COc1ccc(N(C)S(=O)(=O)c2cccc3nsnc23)cc1,inactive
9,O=C(NCCSCc1ccccc1)c1ccc(Cl)c(S(=O)(=O)N2CCOCC2)c1,11.7 µM (active)
10,CCN(CC(=O)Nc1ccc(NC(C)=O)cc1)C(=O)C1CC(=O)N(Cc2ccc(C)cc2)C1 (configuration not stated),inactive
11,CCOCCCNC(=O)c1cc2c(=O)n3ccccc3nc2s1,10.4 µM (active)
12,O=C1N=C(N2CCOCC2)S/C1=C\C=C/c1ccccc1,inactive
13,CC(C)S(=O)(=O)c1csc(NC(=O)Nc2ccc(Cl)cc2)c1Cl,1.17 µM (active)
14,Cc1noc(NS(=O)(=O)c2ccc(NC(=O)c3oc4ccc(F)cc4c3C)cc2)c1C,inactive
15,Cc1cc([N+](=O)[O-])ccc1NC1CCCC1,inactive
16,Cc1ccc2nc(-c3cccc(Br)c3)cc(C(=O)Nn3cnnc3)c2c1,inactive
17,Cc1ccccc1NC(=O)C1CCCN(C(=O)NCc2ccccc2)C1 (configuration not stated),inactive
18,Cc1ccc(OCC(=O)Nc2ccc(N3CCN(C(=O)c4ccco4)CC3)cc2)c(C)c1,inactive
19,COc1ccc(N(C(=O)CNC(=O)c2ccco2)C(C(=O)NCC2CCCO2)c2ccccc2)cc1Cl (configuration not stated),inactive
20,O=C(Nc1ccn(Cc2ccccc2)n1)c1cccc(F)c1,inactive
21,CC(=O)N1CC(=O)N(CC(=O)Nc2ccc(Br)cc2)C1=S,inactive
22,COCCNc1ccc(-c2n[nH]c(=O)c3ccccc23)cc1[N+](=O)[O-],inactive
23,O=C(CN1C(=O)NC2(CCCC2)C1=O)NCC1CCCO1 (configuration not stated),inactive

row,SMILES,Potency
1,Cc1cc2cc(CNC(=O)c3cccs3)ccc2[nH]1,inactive
2,NS(=O)(=O)c1ccc(CCNC(=O)NC2CCCCC2)cc1,inactive
3,CCOC(=O)c1c(CNCc2ccccc2F)c2sc(C)cc2n1C,inactive
4,Cn1c(=O)c2sccc2n(Cc2ccc(Br)cc2)c1=O,inactive
5,COc1ccc(C(=O)Oc2cc(/C=N/NS(=O)(=O)c3ccc(C)cc3)ccc2OC)cc1,inactive
6,COc1ccc(CCNC(=O)C(=O)NCC2OCCN2S(=O)(=O)c2ccc(F)cc2)cc1OC (configuration not stated),inactive
7,COc1ccc(S(=O)(=O)Nc2ccccc2C(=O)N2CCCC2)cc1C,inactive
8,CCOCCCNC(=O)C(NC(=O)c1ccc(=O)[nH]c1)c1ccc(C)cc1 (configuration not stated),inactive
9,CCCc1nnc(SCC(=O)Nc2ccc(C(=O)OCC)cc2)o1,0.147 µM (active)
10,C(=C\c1ccccc1)/CSc1nnc(-c2cccnc2)n1Cc1ccco1,10.4 µM (active)
11,COc1cc(C(=O)NCC(=O)N2CC=C(c3ccccc3)CC2)cc(OC)c1OC,inactive
12,O=C(NCc1ccccc1)C1=C[C@@H](c2ccc(C(F)(F)F)cc2)C[C@@H](OCc2ccc(CO)cc2)O1,4.65 µM (active)
13,CC(Sc1nn(-c2ccc(Cl)cc2)c(=S)s1)C(=O)NCC1CCCO1 (configuration not stated),inactive
14,CCC(C(=O)NC1CCCCC1)N(C(=O)c1snc(C(N)=O)c1N)c1ccc(OC)cc1OC (configuration not stated),inactive
15,CC(C)(CNC(=O)Cc1ccc(Cl)cc1Cl)N1CCOCC1,inactive
16,O=C(CSc1ccc(C(F)(F)F)cc1[N+](=O)[O-])NCCOc1ccccc1,13.1 µM (active)
17,Cc1cc(=O)n2[nH]c(-c3cccc(Cl)c3)cc2n1,inactive
18,Cc1cc(NC(=O)COc2ccc([N+](=O)[O-])cc2)no1,inactive
19,COc1ccc(OCCCC(=O)OC(C)C(=O)Nc2ccccc2[N+](=O)[O-])cc1 (configuration not stated),inactive
20,O=C(COc1cccc2c1CCNC2=O)NC1CCCCC1,inactive
21,COc1ccccc1CCCNC(=O)C1CCC(=O)N(CCN2CCOCC2)C1 (configuration not stated),inactive
